Reference: PubChem BioAssay AID651702 (NMMLSC, 2012)
Where “and” joins values, the source holds several entries; their conditions need not be identical. Identical values can stand only once. The campaign covered roughly 360,000 compounds. About 2,400 (0.67%) were called active. Only a selection was taken, and actives are over-represented in it overall. Values without a mark were called inactive.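 Rule for the calls: active = inhibition above about 55% (limit read from the data); inconclusive = no clear call, values can overlap the other calls; inactive = the rest.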

Experiment: LAMP-1 surface exposure blockers, TALL-104 cells – cell-based, flow cytometry, MLPCN library, primary screen (AID 651702)
Settings: TALL-104 LAMP-1 surface exposure, at 10 µM, stronger effect = higher value, cells stimulated with thapsigargin and PMA
For `CCOc1ccc(CCNC(=O)C2CCN(c3ccc(N4CCOCC4)nn3)CC2)cc1OCC`, the inhibition was -0.7%.
In the case of `COC(=O)[C@H](Cc1ccccc1)NC(=O)[C@@H]1C[C@H]1[C@@H](NC(=O)OCc1ccccc1)c1ccccc1`, the inhibition was 106% (active).
In the case of `COc1cc(C(=O)Nc2cc(C(F)(F)F)ccc2N2CCOCC2)ccc1O`, the inhibition was -2.1%.
`CCOC(=O)C1CCN(Cc2c(C(=O)N3CCOCC3)nc3c(C)cccn23)CC1` gave an inhibition of -2.4%.
`COc1ccc(NC(=O)Cn2ncn3c(cc4ccccc43)c2=O)c(OC)c1OC` gave an inhibition of -1.7%.
With `CC(C)(C)n1nc2c(c1NC(=O)c1cc3ccccc3o1)CSC2` the inhibition was 0%.
`Cn1c(SCc2nc3ccccc3s2)nnc1-c1ccc2c(c1)OCO2` showed an inhibition of -6.5%.
For `CN(C(=O)CN1CCN(c2cc(-c3ccc(OCc4ccccc4)cc3)ncn2)CC1)c1ccccc1`, the inhibition was -3.7%.
`CCN1C(=O)[C@H]2[C@@H](c3ccc(SC4CCCCC4)c(OC)c3)N[C@@](Cc3ccccc3)(C(=O)OC)[C@H]2C1=O` showed an inhibition of -2.9%.
Work on `CC(NC(=O)CN(C)S(=O)(=O)c1ccc(F)cc1)C1CC2CCC1C2` (centres undefined) yielded an inhibition of 0.1%.
With `O=C1CCC([N+](=O)[O-])C(c2ccccc2Br)N1` (centres undefined) the inhibition was -1.2%.
For `COc1ccc2sc(-c3ccc(N(C)C)cc3)c(-c3ccc4cc[nH]c4c3)c2c1`, the inhibition was 72% (active).
For `CC1C(=O)Nc2ccccc2N1C(=O)c1ccc(F)cc1F` (centres undefined), the inhibition was -3.6%.
`COc1cc(NC(=O)c2ccccc2)c(OC)cc1NC(=O)Cc1ccccc1` gave an inhibition of 0%.
Compound `CCCC(=O)NC(=S)Nc1ccc(CN2CCOCC2)cc1` has an inhibition of -6.2%.
With `CN(c1ccccc1)S(=O)(=O)c1ccc(C(=O)NCc2cccnc2)cc1` the inhibition was -0.5%.
In the case of `CN(c1ccccc1)S(=O)(=O)c1ccc(C(=O)NCCc2ccccc2)cc1`, the inhibition was 70.8% (active).
For `COC(=O)[C@@]12CCCN1[C@H](c1ccc(-c3ccc(F)cc3)c(OC)c1)[C@H]1C(=O)N(C)C(=O)[C@H]12`, the inhibition was -14%.
In the case of `COc1ccc(C2CC(c3cccs3)=NN2C(=O)CSc2nnc(N)s2)cc1OC` (centres undefined), the inhibition was -3.2%.
For `COc1ccc(-c2cc(NC=O)c3ncc(-c4cc(OC)c(OC)c(OC)c4)n3c2)c(OC)c1`, the inhibition was 28.6%.
Compound `COc1ccc(S(=O)(=O)N2CCN(CC(=O)N3CCOCC3)CC2)cc1OC` has an inhibition of -0.5%.
In the case of `O=S(=O)(Nc1ccc(O)c2ccccc12)c1ccc(OC(F)(F)F)cc1`, the inhibition was 60.2% (active).
For `O=C(COc1ccc(Cl)cc1)N1CCN(c2cccc(C(F)(F)F)c2)CC1`, the inhibition was 58.7% (active).
Work on `C(=C\c1ccccc1)/CSc1nnc(-c2cccnc2)n1Cc1ccco1` yielded an inhibition of -1%.
Work on `CC(C)CC(=O)Nc1cc(C(F)(F)F)ccc1N1CCOCC1` yielded an inhibition of -2.5%.
With `COc1cccc(CN(C)CC(O)COC(c2ccccc2)c2ccccc2C)c1` (centres undefined) the inhibition was 60.5% (active).
For `COc1ccc(C(=O)NCC2CCCO2)cc1S(=O)(=O)NCc1ccc(Cl)cc1` (centres undefined), the inhibition was -5.7%.
Work on `C[N+](C)(C)CCNC(=O)c1c[nH]c2ccccc12` yielded an inhibition of -7.5%.
Compound `COc1c(C)cc(C(=O)C2CCCN(S(=O)(=O)c3c(C)noc3C)C2)cc1C` (centres undefined) has an inhibition of -1.1%.
Compound `CC(=O)c1cccc(-c2cnc3c(NC=O)cc(-c4ccccc4Oc4ccccc4)cn23)c1` has an inhibition of 13.9%.
`C=CCn1c(SCC(=O)/C(C#N)=C(\C)N)nc2sc(C)c(C)c2c1=O` showed an inhibition of -1.8%.
With `CC(CC(=O)Nc1cc(C(F)(F)F)ccc1Cl)c1ccccc1` (centres undefined) the inhibition was 83.7% (active).
`Cc1ccc([N+](=O)[O-])c(OCCCNCC(C)O)c1` (centres undefined) showed an inhibition of 0%.
`CC(=O)c1cnc(SCC(=O)O)nc1C` gave an inhibition of -1%.
For `CC(CCc1ccc(O)cc1)NCc1ccc(Cl)cc1Cl` (centres undefined), the inhibition was 3.5%.
Work on `COc1ccc(CCNC(=O)CN(c2ccccc2)S(C)(=O)=O)cc1` yielded an inhibition of 10.8%.
Work on `Cc1cccc(C(=O)NNC(=O)CSc2nnc(C(C)C)n2C)c1` yielded an inhibition of -2.9%.
`CCOc1ccc(/C=C/C(=O)OCC(=O)c2ccccc2OC)cc1OC` showed an inhibition of -4.4%.
With `COc1ccc(C2CC(c3cccs3)=NN2C(=O)COC(=O)c2cc3ccccc3cc2O)cc1OC` (centres undefined) the inhibition was -2.9%.
Work on `CC(CCc1ccccc1)NC(=O)COC(=O)c1ccc(F)cc1` (centres undefined) yielded an inhibition of 6%.
With `CC(Oc1ccccc1)C(=O)Nc1c2c(nn1-c1ccccc1)CS(=O)C2` (centres undefined) the inhibition was -4%.
With `CCCCCCCCCCOC(=O)Cn1c(COc2cccc(OC)c2)[n+](C)c2ccccc21` the inhibition was 63.4% (active).
In the case of `COc1cccc(CN(C)CC2CCCN(CCc3ccc(Cl)cc3)C2)c1OC` (centres undefined), the inhibition was 75.1% (active).
In the case of `OCCNc1nc(Nc2ccc(Cl)c(Cl)c2)nc2ccccc12`, the inhibition was 57.7% (active).
With `NS(=O)(=O)c1ccc(CCNC(=O)CCCn2c(SCC(=O)N3CCCC3)nc3ccsc3c2=O)cc1` the inhibition was -2.5%.
Compound `COc1cc(OC)c(C(=O)OC(C)C(=O)Nc2cc(C(F)(F)F)ccc2Cl)cc1OC` (centres undefined) has an inhibition of 0.8%.
With `CCOc1cc(/C=N/NC(=O)c2c(C)nc3ccc(Cl)cn23)ccc1O` the inhibition was 3.8%.
Compound `CC(=O)N1C[C@@H](CO)[C@@H](N(C)C(=O)c2ccco2)C[C@H]1c1ccccc1` has an inhibition of -2%.
For `CCOC(=O)C1=C(CN2CCc3ccccc32)NC(=O)NC1c1ccc(Cl)cc1` (centres undefined), the inhibition was -0.5%.
In the case of `O=C(COc1coc(CN2CCN(c3ccccc3)CC2)cc1=O)Nc1ccccc1F`, the inhibition was 10.5%.
With `Oc1ccc2ccccc2c1N=Nc1nccs1` the inhibition was 61.9% (active).
With `CCCCN1CC(COCc2ccccc2)OCCS1(=O)=O` (centres undefined) the inhibition was -5.6%.
Compound `CCCCN1C(=O)/C(=C(/C#N)C(N)=O)c2ccccc21` has an inhibition of -1.7%.
In the case of `Cc1ccc(Nc2cc(=O)n(C3CCCCC3)c(=O)[nH]2)cc1C`, the inhibition was -1.1%.
In the case of `COc1ccc(CC(N)c2csc(NC(=O)Nc3ccc(C(C)C)cc3)n2)cc1` (centres undefined), the inhibition was 67.4% (active).
Compound `Cc1cc(NC(=O)CS(=O)(=O)c2cn(C)c3ccccc23)no1` has an inhibition of -1.6%.
`OC(CNCC1CCCO1)Cn1c2ccc(Br)cc2c2cc(Br)ccc21` (centres undefined) showed an inhibition of 41.3%.
For `COc1ccc2c(c1)c(=Cc1ccc(N(C)C)cc1)c1cc(-c3ccccc3)[n+](C)n12`, the inhibition was 95.4% (active).
Work on `CCCCCNC(=O)C(c1ccc(OC)cc1)n1c(=O)c(-c2ccccc2)nc2ccccc21` (centres undefined) yielded an inhibition of 5.5%.
In the case of `CC1CCCN(S(=O)(=O)c2ccc(N(C(=O)c3cnccn3)C(C(=O)NC3CCCCC3)c3cccs3)cc2)C1` (centres undefined), the inhibition was 0.9%.
For `Cc1c(C)c2ccc(OCC(=O)N3CCN(c4cccc(Cl)c4)CC3)cc2oc1=O`, the inhibition was -2.4%.
Compound `Cc1ccc(C(=O)O)cc1-c1ccc(/C=C2\SC(=O)N(CC(=O)Nc3ccc4c(c3)OCO4)C2=O)o1` has an inhibition of -0.4%.
Compound `Cc1ccc2oc(C(=O)N3CCN(C)C[C@@H]3C(C)C)c(C)c2c1` has an inhibition of 1.3%.
Compound `COC(=O)CCc1sc(Nc2ccc(Br)cc2)nc1-c1ccc(OC)cc1` has an inhibition of 7.1%.
Compound `Cc1ccc2[nH]cc(CCNC(=O)C3CCCCC3)c2c1` has an inhibition of -2.8%.
In the case of `O=C(/C=C/Sc1ncn[nH]1)c1ccc(Cl)cc1`, the inhibition was 69% (active).
`O=C(O[C@@H]1[C@H](Cc2ccccc2)NS(=O)(=O)[C@H]2C[C@@H]3C=C[C@]12O3)c1ccccc1Br` gave an inhibition of -3.7%.
`O=C(NCCN1CCOCC1)c1cccc(S(=O)(=O)Nc2ccc(F)cc2)c1` showed an inhibition of -1.1%.
For `COc1cccc(COc2ccc(N(C)S(=O)(=O)c3ccccc3)cc2)c1`, the inhibition was 72% (active).
`C/C=C/c1ccc(OCC(O)CN2CCCCCCC2)c(OC)c1` (centres undefined) showed an inhibition of -1%.
With `Cc1ccc(NC(=O)CN2CCCCC2)c2c1CC(C)(C)O2` the inhibition was -0.4%.
Work on `CC1CN(C2CCN(C(=O)COc3ccccc3)CC2)CC(C)O1` (centres undefined) yielded an inhibition of -2.5%.
For `Cc1ccc(-n2nc(N)c3c(=O)oc(N(C)C)nc32)cc1`, the inhibition was -0.9%.
With `CCOC(=O)CCCNC(=O)CN1C(=O)NC(CCc2ccccc2)C1=O` (centres undefined) the inhibition was -0.3%.
Work on `CC1CCc2c(nc3ncnn3c2Nc2ccc(OC(F)(F)F)cc2)C1` (centres undefined) yielded an inhibition of -1.5%.
Work on `CC(C)CCN1CCN=C1N(C)C` yielded an inhibition of -1.5%.
`Cc1cc2nc3n(c2cc1C)CC1CC(C(=O)NCCC(C)C)N(C)C31` (centres undefined) gave an inhibition of -4.6%.
With `CC(Nc1nc(C(F)(F)F)nc2ccccc12)c1cccs1` (centres undefined) the inhibition was -9.6%.
In the case of `Cc1cccc2sc(N(CCCN(C)C)C(=O)CCS(=O)(=O)c3ccccc3)nc12`, the inhibition was 90.8% (active).
For `CC1CCN(c2ccc([N+](=O)[O-])cc2C(N)=O)CC1`, the inhibition was 60.4% (active).
`COc1ccc(CN(C)C(=O)c2cc(-c3ccc(C)cc3C)nc3ccccc23)c(OC)c1OC` showed an inhibition of 19.4%.
Work on `COc1cc2c(cc1OC)C(c1ccccc1Br)NC(=O)C2` (centres undefined) yielded an inhibition of 1.4%.
In the case of `NS(=O)(=O)c1cc(Cl)c(Cl)c(S(N)(=O)=O)c1`, the inhibition was 0.8%.
In the case of `O=C(O)Cc1csc(-c2cccc(Oc3ccccc3)c2)n1`, the inhibition was -3.1% and -3.3%.
For `COc1cccc(NC(=O)C2c3cc(OC)c(OC)cc3C(=O)N(C)C2c2cccnc2)c1` (centres undefined), the inhibition was 1.8%.
With `CCCC(NC(=O)c1ccccc1)c1nc2ccccc2n1Cc1ccc(C(=O)OC)o1` (centres undefined) the inhibition was 0.5%.
Compound `CCC(C)CN1C(=O)CN(S(C)(=O)=O)CC1(C)C(=O)Nc1ccc2c(c1)OCCO2` (centres undefined) has an inhibition of -2%.
Work on `Cc1cccc(CNC(=O)c2sc(=O)n(Cc3ccccc3C)c2C)c1` yielded an inhibition of -3.5%.
With `O=[N+]([O-])/C=C/c1ccc2c(ccn2Cc2ccccc2)c1` the inhibition was 79.9% (active).
